An excerpt weighted towards active compounds, which were near 1.6% of everything screened.
KCNQ2 pot – KCNQ2 (rat) channel potentiation | B-score at 10 µM | AID 2239 | hit rate 0.54% among 310,000 | O88943 | CHO-K1 KCNQ2, FluxOR thallium flux fluorescence; active compounds read high;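 active means fluorescence ratio B-score at least 3 SD of library B-scores, with initial fluorescence B-score within 3 of them, cut at about 5.3 in these data; same plate scores as AID 2156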;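 further: B-score of peak minus minimum over baseline fluorescence ratio after K+ and Tl+ stimulus; positive B-score means potentiation of KCNQ2 with more thallium influx and brighter signal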
KCNQ2 inh – KCNQ2 (rat) channel inhibition | hit rate 1.1% among 310,000 | B-score at 10 µM | CHO-K1 KCNQ2, FluxOR thallium flux, 20 min; active compounds read low | AID 2156 | O88943;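 active means fluorescence ratio B-score at most minus 3 library SDs, with starting brightness B-score within 2 library SDs, cut at about -5.5 in these data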
Kir21 conf inh – confirmation of mouse Kir2.1 potassium channel inhibitors. Tl flux remaining, % of negative control (active compounds read low), % at 10 µM. hit rate 41% among 2,300. Kir2.1-expressing cells, FluxOR thallium flux fluorescence; active compounds read low. shares compounds with KCNQ2 pot;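 active means Primary-screen hit whose thallium flux fell at least 3 control SD below untreated wells in both duplicates, with normal baseline fluorescence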;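 further: 0% = blank wells without stimulus and 100% = stimulated no-compound controls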
Target sequence (P35561 whole entry, looked up): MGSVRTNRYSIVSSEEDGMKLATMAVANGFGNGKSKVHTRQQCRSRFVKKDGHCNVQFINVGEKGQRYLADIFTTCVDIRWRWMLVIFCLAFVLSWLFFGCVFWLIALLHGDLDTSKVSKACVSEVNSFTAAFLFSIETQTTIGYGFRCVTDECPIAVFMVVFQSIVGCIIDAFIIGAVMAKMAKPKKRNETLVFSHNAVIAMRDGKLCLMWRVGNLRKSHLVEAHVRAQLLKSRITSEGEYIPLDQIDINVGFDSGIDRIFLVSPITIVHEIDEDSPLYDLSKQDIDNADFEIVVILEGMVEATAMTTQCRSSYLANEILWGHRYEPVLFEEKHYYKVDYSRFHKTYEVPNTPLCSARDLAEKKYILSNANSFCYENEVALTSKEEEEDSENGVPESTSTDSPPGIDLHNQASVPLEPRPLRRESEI
HEK293 Tl flux – parental HEK293 activity in Kir2.1 inhibitor counter-screen. parental HEK293 cells, FluxOR thallium flux fluorescence; 0% = unstimulated blank wells. FluxOR signal as % of negative control (100 = no effect), % at 10 µM. hit rate 19% among 2,300. shares compounds with KCNQ2 pot;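 active means dye signal at least 3 control SD above or below untreated wells in both duplicates, raw fluorescence within 3, either direction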;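 further: percent is based on the flux ratio of peak minus minimum fluorescence over baseline F0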
CHO-K1 ctr – parental CHO-K1 activity in KCNQ2 potentiator counter-screen. parental CHO-K1 cells, FluxOR thallium flux fluorescence; zero = vehicle mean+3SD, 100% = vehicle-minus-blank window. AID 2282. hit rate 43% among 1,200. shares compounds with KCNQ2 pot. activity increase over 3SD of controls, % at 10 µM;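 active means signal rise of at least 3 SD above the untreated control mean, in both duplicate wells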;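 further: counter screen of KCNQ2 potentiator hits so any rise reflects channel-independent effects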
KCNQ1 sel pot – human KCNQ1 counter-target activity of KCNQ2 potentiators; CHO KCNQ1 stable, FluxOR thallium flux fluorescence; beyond 3SD, as % of vehicle-control signal; hit rate 28% among 1,200; activation over 3SD threshold, % at 10 µM; shares compounds with KCNQ2 pot;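 active means fluorescence ratio rise of at least 3 SD of vehicle wells above their mean, in both replicate wells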;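 further: 0% = vehicle mean plus 3 SD and 100% = vehicle minus unstimulated blank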
KCNQ2 pot confirm – confirmation of rat KCNQ2 potassium channel potentiators. shares compounds with KCNQ2 pot. CHO-KCNQ2 cells, FluxOR thallium flux fluorescence. hit rate 68% among 1,200. potentiation, less the hit threshold, % at 10 µM. AID 2287;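 active means fluorescence ratio rising 3 SD or more over the vehicle control mean in both replicates, plus primary screen hit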;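 further: peak minus minimum thallium fluorescence divided by baseline after K/Tl stimulus; 0% = vehicle mean plus 3 SD and 100% = vehicle minus unstimulated blank difference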
Kir21 spec – mouse Kir2.1 off-target activity of KCNQ2 potentiators. HEK293 Kir2.1, FluxOR thallium flux fluorescence. hit rate 2% among 1,200. activity over 3SD threshold, % at 10 µM. AID 2345. shares compounds with KCNQ2 pot;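 active means fluorescence ratio rise of at least 3 SD above the vehicle-control mean, seen in both replicates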;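 further: 0% = vehicle mean plus 3 SD and 100% = vehicle minus no-stimulus blank window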
KCNQ2 W236L MoA – rat KCNQ2 W236L mutant potentiation by KCNQ2 potentiators | shares compounds with KCNQ2 pot | CHO KCNQ2-W236L, automated patch clamp current | current increase over 3SD of negative controls (%), active compounds read high, % at 25 µM | hit rate 10% among 940;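 active means current increase at least 3 SD of the untreated controls above them in both duplicate recordings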
An asterisk follows results filed as active.

CN(CCc1ccccc1)Cc1ccccc1[N+](=O)[O-] was read as KCNQ2 inh inactive.
For Cc1c(Br)c(=O)oc2cc(OCC(=O)N3C[C@H]4C[C@@H](C3)c3cccc(=O)n3C4)ccc12 the results were KCNQ2 inh inactive.
Screening CCCCCSc1cc(OC)c(CCN(C)C)cc1OC returned KCNQ2 pot 0.11, KCNQ2 inh inactive, Kir21 conf inh 45.0%* and HEK293 Tl flux inactive.
Screening Cc1c2cnn(CC(=O)N3CCC4(CC3)OCCO4)c(=O)c2c(C)n1Cc1ccc(F)cc1 returned KCNQ2 pot 2.19 and KCNQ2 inh inactive.
For Cc1ccc(-c2cc(-c3ccc(C)cc3)[n+](-c3ccc(C(=O)[O-])cc3)c(-c3ccc(C)cc3)c2)cc1 the results were KCNQ2 inh inactive, Kir21 conf inh inactive and HEK293 Tl flux inactive.
`CNC(=O)O/N=C(\C)Cc1nnn(-c2cc(C)on2)n1` gave KCNQ2 inh inactive.
`CN(C)C(=O)Oc1ccc(OCc2nc3ccccc3[nH]2)cc1` gave KCNQ2 pot 0.19 and KCNQ2 inh inactive.
`CCOc1ccc(Cl)cc1CNCCc1ccccc1F` gave KCNQ2 inh inactive, Kir21 conf inh 37.5%* and HEK293 Tl flux inactive.
Screening O=[N+]([O-])c1cc(Cl)c(O)c(-[n+]2c(-c3ccccc3)cc(-c3ccccc3)cc2-c2ccccc2)c1 returned KCNQ2 inh inactive.
O=C1N[C@H](Cc2ccccc2)C(=O)N2[C@@H]3[C@H](C[C@@H]12)c1ccccc1N3OOSc1ccccc1 was read as KCNQ2 inh inactive.
For CCOC(=O)c1ccc(-[n+]2c(-c3ccccc3)cc(-c3ccccc3)cc2-c2ccccc2)cc1 the results were KCNQ2 pot -8.47, KCNQ2 inh -8.47*, Kir21 conf inh 39.0%* and HEK293 Tl flux inactive.
For O=[N+]([O-])c1ccc(N2CCCC(C(F)(F)F)C2)c2ccncc12 (centres undefined) the results were KCNQ2 inh inactive.
Screening C#CC[N+]1(C)[C@@H]2CC(OC(=O)C(CO)c3ccccc3)C[C@H]1C(O)C2 (some centres undefined) returned KCNQ2 pot 0.78 and KCNQ2 inh inactive.
CC(=Nc1ccccc1N)c1c(O)n(C)c(=O)[nH]c1=O was read as KCNQ2 pot 0.1 and KCNQ2 inh inactive.
`CC(NCc1ccc(Cl)cc1)C(O)c1ccccc1` (centres undefined) gave KCNQ2 inh inactive, Kir21 conf inh 21.5%* and HEK293 Tl flux 73.0%*.
O=P(Oc1ccccc1)(Oc1ccccc1)c1ccccc1 was read as KCNQ2 inh inactive, Kir21 conf inh 60.0%* and HEK293 Tl flux inactive.
For Cc1cccc(CCNCc2cc3cccc(C)c3[nH]c2=O)c1 the results were KCNQ2 pot 1.08, KCNQ2 inh inactive, Kir21 conf inh 52.0%* and HEK293 Tl flux inactive.
For CC(NCc1ccc(Cl)cc1Cl)C(O)c1ccccc1 (centres undefined) the results were KCNQ2 inh inactive, Kir21 conf inh 15.5%* and HEK293 Tl flux inactive.
Screening COc1ccc(OP(=O)(Nc2ccccc2)Nc2ccccc2)cc1 returned KCNQ2 inh inactive.
Screening Cc1ccc(-c2cc(-c3ccc(C)cc3)[n+](C)o2)cc1 returned KCNQ2 inh inactive.
Nc1ccc(CCN2CCN(c3cccc(C(F)(F)F)c3)CC2)cc1 was read as KCNQ2 pot 0.04 and KCNQ2 inh inactive.
`Cc1cc(-c2ccccc2)cc(C)[n+]1Cc1ccccc1` gave KCNQ2 pot 1.84 and KCNQ2 inh inactive.
For C/C(=N\N(C)c1ccccc1)c1c(O)[nH]c(=O)[nH]c1=O the results were KCNQ2 pot 1.04 and KCNQ2 inh inactive.
For O=c1[nH]sc2cc(F)ccc12 the results were KCNQ2 pot 6.9*, KCNQ2 inh inactive, CHO-K1 ctr -6.7, KCNQ1 sel pot -16.4, KCNQ2 pot confirm 0.2*, Kir21 spec -56.3 and KCNQ2 W236L MoA 55.8%*.
For CCC(C)C(=O)N[C@@H](c1ccccc1)[C@@H](O)C(=O)O[C@H]1C[C@@]2(O)[C@@H](OC(=O)c3ccccc3)C3[C@](C)(C(=O)[C@H](OC(C)=O)C(=C1C)C2(C)C)[C@@H](O)C[C@H]1OC[C@@]31OC(C)=O (some centres undefined) the results were KCNQ2 inh inactive.
COc1cccc(NP(=O)(Oc2ccccc2)Oc2ccccc2)c1 was read as KCNQ2 inh inactive.
`CN(C)c1ccc(-[n+]2c(-c3ccccc3)cc(-c3ccccc3)cc2-c2ccccc2)cc1` gave KCNQ2 pot -9.11, KCNQ2 inh -9.11*, Kir21 conf inh inactive and HEK293 Tl flux inactive.
`CCc1nn(CC(=O)N2CCC3(CC2)OCCO3)c(=O)c2cc3ccccc3n12` gave KCNQ2 pot 2.98 and KCNQ2 inh inactive.
For CC(=O)c1ccc(-c2ccccc2)cc1 the results were KCNQ2 pot 0.72 and KCNQ2 inh inactive.
Screening O=C(Cc1ccccc1)OCC(=O)N1CCN(S(=O)(=O)c2ccc(Cl)cc2)CC1 returned KCNQ2 pot 0.88 and KCNQ2 inh inactive.
Screening CCc1ccc(CN2CCN(Cc3ccc(SC)cc3)CC2)cc1 returned KCNQ2 inh inactive, Kir21 conf inh 27.0%* and HEK293 Tl flux inactive.
For O=c1cccc2n1C[C@@H]1C[C@@H]2CN(CC(O)c2ccc([N+](=O)[O-])cc2)C1 (some centres undefined) the results were KCNQ2 inh inactive.
Screening O=C1CN=C(c2cccc(Br)c2)c2cc(Br)ccc2N1 returned KCNQ2 pot 0.92 and KCNQ2 inh inactive.
Cc1ccc(-c2cc(-c3ccccc3)cc(-c3ccccc3)[n+]2-c2ccccc2)cc1 was read as KCNQ2 inh inactive, Kir21 conf inh 17.5%* and HEK293 Tl flux 59.0%*.
`COc1cc(CN2CC3CC(C2)c2cccc(=O)n2C3)cc(OC)c1OC` (centres undefined) gave KCNQ2 pot 0.5 and KCNQ2 inh inactive.
`Cc1ccc(NC(=O)[C@@H](NC(=O)N2C[C@H]3C[C@@H](C2)c2cccc(=O)n2C3)C(C)C)cc1` gave KCNQ2 pot 1.54 and KCNQ2 inh inactive.
For C=CCn1c(O)c(C(C)=NCC2CCCO2)c(=O)[nH]c1=O (centres undefined) the results were KCNQ2 inh inactive.
Fc1ccc(CCNCc2ccc(Cl)c(Cl)c2)cc1 was read as KCNQ2 inh inactive, Kir21 conf inh 24.5%* and HEK293 Tl flux inactive.

Source: PubChem
